This is an account of results in ChEMBL document CHEMBL3988442, “University of Dundee, Small-Polar-MMV Screening Library” (2021).

SMILES strings stand for the structures. The whole screen tested about 48,000 compounds, of which about 13,000 (27%) showed an effect of 50% or more. This is one part of the list.

This experiment relates to Wolbachia pipientis. The experiment is described as follows: Anti-Wolbachia Cell-Based Screen. Type of experiment: functional. Also on record: scale not given: in the data most compounds retested in dose-response had high values. The following applies: 5 µM.
Consider `c1ccc(CCN2CCCC2c2ccnc(Nc3cnccn3)n2)cc1` (stereo not drawn), for which the “Percent Effect” value came out at 169.2%.
Consider `CC(=O)N1CCN(C(=O)NCCCc2cn[nH]c2C)CC1`, for which the “Percent Effect” value turned out to be -4.106%.
Then `CCCN(C(=O)CN1CCN(CCO)CC1)C1=CCCCC1`, with 10.87%.
For `O=C(N1CCCC1)N1Cc2nccn2CC(Cn2ncccc2=O)C1` (stereo not drawn), the “Percent Effect” value turned out to be 113.1%.
In the case of `Cn1cc(N2CCCC(Nc3ccc4c(c3)CCC(=O)N4)C2=O)cn1` (stereo not drawn) it was -0.6283%; in that of `CSc1ncccc1C(=O)N1C[C@H]2CC[C@@H]1CN(C(C)=O)C2`, 3.365%; in that of `Cc1cc(-c2cc(C3CCOC3)c(C#N)c(N)n2)ccc1Cl` (stereo not drawn), 25.02%.
Turning to `CC(C)n1c(=O)c2ccccc2n(CCCN(C)C)c1=O.Cl`, the “Percent Effect” value came out at 74.16%.
Then `N#Cc1ccc(N2CCCN(CC(=O)N3CCOCC3)CC2)cc1`, with -7.861%; and `CCOc1ccc(NC(=O)c2scnc2CC)cc1CO`, with -2.962%; and `CN(Cc1csc(-c2ccccc2)n1)Cc1ncccc1C(=O)O`, with 4.154%.
Consider `O=C1N(Cc2ccc(F)c(F)c2)CCCC12CCN(C1CCCC1)C2` (stereo not drawn), for which the “Percent Effect” value was 7.69%.
In the case of `Cc1ccc(C(O)CNC(=O)CCCc2ccccn2)o1` (stereo not drawn) it was -12.57%; in that of `NC(=O)c1ccc(CN2CCCC(N3CCCC3)C2)cc1` (stereo not drawn), -7.606%.
For the compound `C[S+]([O-])c1nncn1CC(=O)c1ccc(OC(F)F)cc1` (stereo not drawn), the “Percent Effect” value turned out to be -3.882%.
Then `CN(C)Cc1nc2c(o1)CN(C(=O)NCc1cccc(F)c1)C2.O=C(O)C(F)(F)F`, with -9.503%.
In the case of `NC(=O)CC1CCN(C(=O)c2cnc(-c3ccccc3F)s2)CC1` it was 1.886%.
`CCn1nc(C)cc1C(=O)NCc1cccnc1N(C)C`: the “Percent Effect” value turned out to be -6.394%.
Then `CCN(CC(=O)NC(C)(C)C)Cc1cccc2c1OCCO2`, with -0.7065%.
For `Cc1c[nH]nc1C1CCN(C(=O)C2CCCC2)C1` (stereo not drawn), the “Percent Effect” value came to 108.3%.
In the case of `CCN(CC(C)C#N)C(=O)CNc1cc(Cl)ccc1C(N)=O` (stereo not drawn) it was 109.4%; in that of `O=C1OCCN1c1cccc(CNCc2cc(F)ccc2F)c1`, 6.854%.
As for `Cc1cc(C(C)NC(=O)c2cnc3onc(C)c3c2)c(C)o1` (stereo not drawn), the “Percent Effect” value was 7.597%.
Consider `O=C(c1ccccc1Cl)N1CC[C@H](O)[C@@H](N2CCOCC2)CC1`, for which the “Percent Effect” value stood at 95.8%.
In the case of `O=C(COc1ccc(C(F)(F)F)cc1)NS(=O)(=O)c1cccnc1` it was -2.745%; in that of `Cc1cc(C2CCCN(C(=O)c3cnn(C)c3)C2)ccn1` (stereo not drawn), -11.66%; in that of `Cc1nc(-c2ccc(Cl)s2)sc1C(=O)O`, 9.091%.
In the case of `O=C(NCCNc1ncccn1)N(Cc1ccc(F)cc1F)C1CC1`, the “Percent Effect” value is recorded as -5.455%.
For `Cc1nn(C)c(C)c1CNCc1cccnc1N1CCOCC1`, the “Percent Effect” value was determined as 117.5%.
`O=C(c1ccc2occc2c1)N1CCC(C(=O)O)(n2cccn2)CC1`: the “Percent Effect” value stood at 17.51%.
Then `Cc1cc(-c2cccc(C(=O)O)c2)nc(C2CCN(C(C)C)CC2)n1`, with 102.4%; and `Fc1ccccc1CC1CCN(Cc2nccs2)CC1`, with 9.425%; and `CCc1nc2n(n1)CCCC2NC(=O)Nc1cccc(F)c1F` (stereo not drawn), with -21.46%.
Then `Cc1cccc(CN2CCCC3(CCC(=O)N3CCN(C)C)CC2)n1.O=C(O)C(F)(F)F.O=C(O)C(F)(F)F` (stereo not drawn), with 115.9%.
Then `Cc1nc(CN2CCC3(CCCN(Cc4ccncc4)C3)C2=O)cs1.O=C(O)C(F)(F)F.O=C(O)C(F)(F)F.O=C(O)C(F)(F)F` (stereo not drawn), with 97.27%; and `Cc1ccnc(N2Cc3cnn(Cc4ccc(F)cc4)c3C2)n1`, with -9.844%; and `N#Cc1cccc(S(=O)(=O)N2CC(CC(=O)O)c3ccccc32)c1` (stereo not drawn), with -2.78%.
As to `CCOC(=O)[C@]12CCCN(Cc3cccs3)C[C@H]1CN(C(C)C)C2.O=C(O)C(F)(F)F.O=C(O)C(F)(F)F`, the “Percent Effect” value is recorded as 108.6%.
In the case of `O=C([C@@H]1C[C@@H]2CCN(C3CCOCC3)C[C@H]2O1)N1CCCC1` it was 111.9%; in that of `CN1C[C@@H]2CN(C(=O)C3CC=CC3)C[C@@H]2C1=O`, -1.664%; in that of `CC(C)CN1CC[C@@H]2[C@H](CC1)N(S(C)(=O)=O)CCS2(=O)=O.O=C(O)C(F)(F)F`, 96.88%.
As for `CCCS(=O)(=O)c1ccc(N2CCN(c3ccccn3)CC2)nn1`, the “Percent Effect” value turned out to be 2.245%.
Then `COc1cc(-c2n[nH]c(CO)n2)cc(OC)c1OC`, with 101.2%.
In the case of `Cc1cnccc1N1CCN(C(=O)C2CC3(CCNCC3)CN2)CC1` (stereo not drawn) it was 31.13%.
Then `Cc1[nH]c2c(F)cccc2c1CC(=O)N1CCC(NS(C)(=O)=O)CC1`, with 3.004%.
Regarding `O=C1NC[C@@]2(C(=O)O)CN(Cc3cccc(Oc4ccccc4)c3)C[C@@H]12`, the “Percent Effect” value is -29.67%.
Then `O=C(Cc1ccsc1)N1CCn2cc(CN3CCCC3)nc2C1`, with -4.915%; and `CC1(C)CCN(S(=O)(=O)N2CCCC(c3cccc(C(=O)O)c3)C2)CC1` (stereo not drawn), with 0.9326%.
Then `CC1CN(c2ncnc3c2cnn3C)CCN1c1nccs1` (stereo not drawn), with 136.1%.
Then `Cn1ncc(C2CC(=O)NCc3nc4sccn4c32)c1C1CC1` (stereo not drawn), with -19.57%; and `Cn1cnc2c1C(COCc1cccnc1)N(Cc1ccccn1)CC2` (stereo not drawn), with -4.63%.
Turning to `CCn1c(N)nc2cc(C(=O)N3CC(c4ccccn4)C3)cnc21`, the “Percent Effect” value was 10.45%.
As to `CCN1CCC2(CN(C(=O)N(C)C)CC23CCN(CC2CC2)CC3)C1=O.O=C(O)C(F)(F)F` (stereo not drawn), the “Percent Effect” value was -42.34%.
